HT1080NT lethal: kills 2HG-producing HT-1080-NT fibrosarcoma cells; HT-1080-NT fibrosarcoma viability, CellTiter-Glo ATP luminescence, 48 h; Potency, µM (doses to about 46.1 µM), for inactives: top-dose activity, negative = less viability, actives largely listed as cytotoxic; actives 1.6% (n = 360,000); AID 686970;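 further: NT is the 2HG producing partner of a matched IDH1 knockdown line; 0% = DMSO-treated cells and -100% = media-only wells without cells; nearly all actives have a fitted effect of over 55% in size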
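Viability by CellTiter-Glo luminescence after 48 h compound exposure at 37C of HT-1080-NT cells (750/well, RPMI, 5% FBS). % activity scaled between DMSO wells and medium-only wells, then curve-fitted and categorized by curve class.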
MCF10A rereplic: induces DNA re-replication in MCF 10a normal breast cells | MCF 10A DNA re-replication, Hoechst nuclear intensity, 48 h | Potency, µM (highest dose often 46.1 µM), for inactives: at the top dose activity, positive = re-replication, usual class: activators | actives 2.9% (n = 350,000); further: % of control where 0% means no effect; nearly all actives have a fitted effect of over 50% in size
SW480 rereplic: DNA re-replication induction in SW480 cells; SW480 DNA re-replication, Hoechst DNA content imaging, 48 h; Potency, µM (highest dose often 46.1 µM), inactives show at the highest dose re-replication activation, actives largely listed as activators; actives 1.8% (n = 340,000); AID 624297; further: % of control where 0% means no effect; nearly all actives have a fitted effect of over 55% in size
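Image-based DNA-content assay: after two days of treatment, nuclei were labelled with the DNA dye Hoechst and imaged, and hits were compounds raising the count of nuclei showing high fluorescence intensity.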
HT1080 IDH1KD tx: kills HT-1080 cells with IDH1 knockdown | HT-1080 IDH1 knockdown viability, ATP luminescence, 48 h | Potency, µM (series often up to 46.1 µM), for inactives: top-dose activity, negative = toxicity, actives largely listed as cytotoxic | actives 2% (n = 360,000);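 further: 0% = DMSO wells and -100% = cell-free medium wells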
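CellTiter-Glo luminescence after 48 h compound exposure at 37 degrees C of IDH1-knockdown HT-1080 cells in 5% FBS RPMI. %Activity scaled between DMSO wells and cell-free media wells, with curves fitted and assigned curve classes.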
KB-3-1 tox: kills parental KB-3-1 adenocarcinoma cells | KB-3-1 viability, CellTiter-Glo ATP luminescence, 72 h | Potency, µM (titrated, usually from 46.1 µM), hits mostly cytotoxic | actives 1.4% (n = 400,000); further: on the % scale 0 is the no-effect control and ±100 the full control effect; nearly all actives have a fitted effect of over 60% in size
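Parental KB-3-1 viability, qHTS format: 72 h compound exposure, 37 °C; CellTiter-Glo; media-only wells and DMSO plates as controls; concentration-effect fits on corrected data.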
KB-V1 cytotox: kills drug-selected multidrug resistant KB-V1 cells; Potency, µM (top dose mostly 46.1 µM), usual class: cytotoxic; actives 3.4% (n = 400,000); KB-V1 MDR cells viability, CellTiter-Glo, 72 h; AID 1347076; further: on the % scale 0 is the no-effect control and ±100 the full control effect; nearly all actives have a fitted effect of over 60% in size
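Compound-treated KB-V1 multidrug-resistant cells, 72 h, 37 degrees C; viability by CellTiter-Glo. Fitted qHTS curves give the values.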
Starred values were filed as active, the others as inactive; i = inactive; ? = inconclusive; . = no result given; ! = not active in a repeat; [ ] = another dose, or the depositor's remark. Hits are enriched below; roughly 7.9% of the tested compounds scored in any of these assays. The call rests on the fitted dose curve; in most records, active means well fitted curve in the direction sought with a large enough effect; inconclusive means small, poorly fitted or top-dose-only effect, or another doubt; inactive means no such curve, though single readings can be large; an effect the other way counts as inactive or inconclusive. Potency means the concentration at half of the fitted maximal effect.

SMILES	HT1080NT lethal	MCF10A rereplic	SW480 rereplic	HT1080 IDH1KD tx	KB-3-1 tox	KB-V1 cytotox
CCCC(=Nc1ccccc1OC)C1=C(O)CC(c2ccccc2)CC1=O (stereo not given)	-6.6%	?	-5.9%	1.5%	i	i
O=C(O)c1ccc(/C=C/c2nc3ccccc3c(=O)[nH]2)cc1	-2.9%	6.7%	?	-0.7%	i	i
COc1ccc(OC)c(CNC(=O)C2CCCCN2S(=O)(=O)c2ccc(F)cc2)c1 (stereo not given)	.	.	.	.	i	?
O=C(NC1CCCC1)c1ccccc1-c1ccccc1	8.8%	-32.0%	-0.4%	11.9%	i	14.6µM*
COc1ccc(NC(=O)C23CC4CC(C2)CC(c2ccccc2)(C4)C3)c(OC)c1	-0.4%	?	?	-2.8%	i	14.6µM*
O=C(NC(=S)Nc1ccccc1Br)C1CCCCC1	-0.3%	?	0.3%	7.5%	i	16.4µM*
COc1cccc(Oc2nc3c(c(=O)n(Cc4ccccc4F)c(=O)n3C)n2C)c1	.	.	.	.	i	i
COc1ccccc1NC(=O)C(C)OC(=O)C1CCN(S(=O)(=O)c2ccc(C)c(C)c2)CC1 (stereo not given)	-1.3%	15.4%	-1.9%	-0.6%	i	7.31µM*
O=C(NCCC1CCCCN1S(=O)(=O)c1cccs1)C(=O)Nc1ccccc1F (stereo not given)	5.0%	?	16.8%	6.5%	i	i
O=C(NC(c1ccccc1)c1ccccc1)C1CCCC1	21.0%	-4.4%	?	10.2%	i	16.4µM*
CC(=O)Nc1cccc(OCCCOc2cccc([N+](=O)[O-])c2)c1	3.3%	8.2%	?	15.4%	i	9.2µM*
CCOc1ccccc1NC(c1nnc(-c2ccccc2)o1)c1ccc(F)cc1Cl (stereo not given)	.	.	.	.	i	i
N=C(N)SCc1ccc(Cl)cc1Cl	-19.0%	?	?	-20.3%	i	i
O=c1c2c([nH]c3ccc(Br)cc13)CCCC2	0.8%	21.8%	-7.1%	-3.3%	i	i
COc1ccc2c(c1)c1nc3ccccc3nc1n2Cc1ccc(OC)c(OC)c1	-26.7%	8.2µM*	-2.7%	?	i	i
C/C(=N\NC(=O)c1c(Cl)c(C)nn1C)c1cccc(NC(=O)COc2ccccc2)c1	-10.5%	12.9%	-0.7%[9.22 µM]	-2.7%	i	i
O=C(COC(=O)c1ccc([N+](=O)[O-])cc1)Nc1cccnc1Cl	9.7%	-1.0%	-6.0%	7.2%	?	i
CCc1ccc(NC(=O)C2CCCN2S(=O)(=O)c2ccc3c(c2)CCCC(=O)N3)cc1 (stereo not given)	.	.	.	.	i	i
Cc1ccc(N2C(=O)CSC23C(=O)N(CC(=O)NC2CCCCC2)c2ccccc23)cc1 (stereo not given)	.	.	.	.	i	18.4µM*
CCC1CCCCN1C(=O)COC(=O)CSc1ccc(C(N)=O)cc1[N+](=O)[O-] (stereo not given)	1.4%	-6.4%	-4.9%	10.0%	i	i
Cc1ccc(NC2=C(Cl)C(=O)OC2OC(=O)c2ccco2)cc1 (stereo not given)	?	?	20.6µM*	10µM*	i	i
Cc1nn(CC(=O)Nc2ccc(Cl)c(S(=O)(=O)N(C)C)c2)c(C)c1[N+](=O)[O-]	1.6%	?	1.6%	3.0%	i	20.6µM*
CC1CCCN(c2nc(NCc3ccco3)nc(N)c2[N+](=O)[O-])C1 (stereo not given)	?	22.7%	.	-12.5%	i	14.6µM*
O=C1c2oc3ccc(F)cc3c(=O)c2C(c2ccccc2)N1CC1CCCO1 (stereo not given)	12.4%	-6.0%	-6.0%	2.9%	i	8.2µM*
C=CCN(c1ccccc1)S(=O)(=O)c1cccc(C(=O)NCc2ccco2)c1	?	1.5%	1.7%	?	i	18.4µM*
SMILES	HT1080NT lethal	MCF10A rereplic	SW480 rereplic	HT1080 IDH1KD tx	KB-3-1 tox	KB-V1 cytotox
Cc1ccccc1-n1sc2cc(F)ccc2c1=O	18.4µM*	16.4µM*	?	20.6µM*	?	?
COc1cc2nc(N3CCN(C)CC3)nc(NC(C)C)c2cc1OC	-22.5%	.	.	-1.8%	.	.
COc1ccc2nc(C)cc(Sc3nc4ccccc4s3)c2c1	10.3µM*	16.4µM*	?	23.1µM*	?	18.4µM*
Cc1ccc(CCNC(=O)C(CC(C)C)NS(=O)(=O)c2ccc3c(c2)oc(=O)n3C)cc1 (stereo not given)	.	.	.	.	i	i
O=C(NCCC1CCCCN1S(=O)(=O)c1cccs1)C(=O)Nc1cccc(F)c1 (stereo not given)	1.9%	?	-3.0%	-10.9%	i	16.4µM*
CCCc1cc(-n2ccnc2C)n2c(nc3ccccc32)c1C#N	23.7%	20.4%	?	-1.7%	i	i
Cc1cccc(C(=O)Nc2ccc(C(=O)/C=C/c3ccncc3)cc2)c1	?	?	?	?	?	i
O=S(=O)(c1ccc(Cl)cc1)N1CCCC(c2nc(-c3ccc(F)cc3)no2)C1 (stereo not given)	14.3%	6.0%	12.0%[9.22 µM]	11.2%	i	i
COc1ccc(/C(O)=C(\C#N)c2nc3ccccc3n2C)cc1OC	-2.9%	18.8%	-12.2%	-27.1%	i	5.8µM*
COCCNC(=O)c1c(N)n(/N=C/c2cccs2)c2nc3ccccc3nc12	-7.9%	?	5.8µM*	-13.1%	i	i
CCOC(=O)C1=C(COC(=O)c2cc(S(=O)(=O)N(C)C)ccc2C)NC(=O)NC1C (stereo not given)	-3.3%	0.5%	-1.7%	-1.1%	i	23.1µM*
Cn1c(NCc2cccnc2)nc2c1c(=O)n(Cc1ccccc1F)c(=O)n2C	-4.7%	-4.2%	-8.0%	-7.8%	?	14.6µM*
COc1ccc(C/C(N)=N/OC(=O)c2cccc([N+](=O)[O-])c2)cc1	-0.6%	?	2.2%	-9.4%	i	i
CCCSc1nnc2[nH]c(=O)cc(N)n12	9.1%	3.4%	0.8%	15.2%	i	?
O=C1c2ccccc2C(=O)N1C(CO)C(O)c1ccc([N+](=O)[O-])cc1 (stereo not given)	13.6%	-0.1%	-12.5%	1.3%	i	?
